The results in this text go back to PubChem BioAssay AID2507 (National Center for Advancing Translational Sciences (NCATS), 2010).

Inconclusive results are not listed. Unmarked numbers belong to inactive results. Activity calls are given as the source filed them. Calls follow the shape of the dose curve; as a rule, active = well fitted inhibition curve with a large enough effect; inconclusive = small, poorly fitted or top-dose-only effect, or effect the other way; inactive = flat fitted curve, though single readings scatter.

This assay can be described thus: Secondary Assay for General miRNAs Modulators and/or Inhibitors/Activators of miR-21: miR-30 Firefly Luciferase Assay. The note with it: HeLa miR-30 FLuc reporter, luminescence, 48 h; series mostly up to 38.3 µM; activity change, negative = inhibition: at the top concentration. The source says:
MLSCN Grant: 1 R21 NS059478-01 Assay Provider: Qihong Huang, The Wistar Institute NCGC Assay Overview: MicroRNAs (miRNAs) are endogenously encoded small (~20-25 nucleotides), nonprotein-coding RNAs that are involved in post-transcriptional repression of target messenger RNAs (mRNAs) (Le and Hannon, 2004). Estimated to be involved in the regulation of 30% of all protein-coding mRNAs (Filipowicz et al., 2008), miRNAs play a significant role in many biological processes including cellular differentiation and tissue development (Ghildiyal and Zamore, 2009). […] Compounds active in the miR-21 FLuc assay were clustered using Leadscope and active chemical series were prioritized based on chemical properties, potential for medicinal chemistry optimization, and SAR. Within each chemical series, representative compounds were re-acquired to test for activity in a secondary assay based on the quality of their CRC, efficacy, and potency. The secondary assay to determine if compounds active in the miR-21 FLuc assay were potentially specific for miR-21 and were not general modulators of the miRNA pathway was another cell-based FLuc reporter gene assay, this time targeting miR-30. Compounds found active in both the miR-21 FLuc and miR-30 FLuc assays are not considered miR-21 specific compounds, and may be general miRNA modulators.
NCGC Assay Protocol Summary: Reagents: HeLa cells stably expressing firefly luciferase (FLuc) under the control of a CMV promoter (upstream) and a miR-30 binding sequence directly downstream of the gene. These cells also stably express miR-30. Control compounds used were compound C3 (provided by collaborator), N6-phenyladenosine (MP Biomedicals, 0215379625), and DMSO. Assay Summary: 6uL of HeLa miR-30-FLuc cells in assay buffer (DMEM, Invitrogen #21063-029; 10% FBS, HyClone #SH30071.03) were dispensed at 1000cells/well (1.7 x 10^5 cells/mL) into Greiner solid-white TC-treated 1536-well plates using a Multidrop Combi (Thermo Fisher Scientific). Plates were incubated for one hour at 37 degree Celsius, 95% humidity, 5% CO2. These assay plates were then treated with 23nL of compound or DMSO using a Kalypsys pin tool, which allows for delivery of a 24-point titration of each compound to the assay plate, with a final compound concentration ranging from approximately 40uM to 5pM. Assay plates were then incubated for 48 hours. After incubation, plates were allowed to come to RT for one hour prior to delivery of 3uL of 3X luciferase detection reagent. After a 15 minute incubation to allow for cell lysis, luciferase activity was measured using a ViewLux CCD imager (PerkinElmer), with an average exposure time of 2-12 seconds. Keywords: NIH Roadmap, MLPCN, MLSMR, qHTS, miR-21, miR-30, microRNA, firefly luciferase, FLuc.
Consider `COc1cccc(NC(=O)CSc2nnc(-c3cccs3)o2)c1`, for which the Potency was 5.65 µM (active).

As to `Cc1cccc(-c2nsc(SCC(=O)Nc3ccc4c(c3)OCO4)n2)c1`, the Potency is 22.5 µM (active).

On to `Cn1c(=O)[nH]c2cc(-c3noc(-c4ccc(F)cc4)n3)ccc21`, for which the Potency is 2.52 µM (active).

Turning to `Cc1ccc2c(C)c(C(=O)N(C)C(C)c3ccncn3)oc2c1C` (stereo not given), the Potency was 22.5 µM (active).

Consider `CCc1ccc2oc(C(=O)Nc3nonc3CC)c(C)c2c1`, for which the Potency is 3.56 µM (active).

Take `CC(=O)Nc1nc2c(C)cc(NC(=O)C3CCCCC3)cc2s1`: the Potency was 1.26 µM (active).

Consider `CN(C)c1ccc(CNc2nc(-c3ccco3)nn2S(C)(=O)=O)cc1`, for which the Potency is 2.83 µM (active).

With `CCc1ccc(-n2nnc(-c3nc(-c4cccs4)no3)c2N)cc1`, the Potency is 1.42 µM (active).

`Cc1ccc(-c2nc(NCc3ccco3)n(S(C)(=O)=O)n2)cc1`: the Potency was 11.3 µM (active).

Regarding `CCc1nonc1NC(=O)c1oc2cc(C)c(C)cc2c1C`, the Potency is 3.18 µM (active).

As for `O=C(CSc1nnc(-c2ccc(C(F)(F)F)cn2)o1)Nc1cccc(Cl)c1`, the Potency is 2.83 µM (active).

As for `Cc1cc(C)c2c(N)c(C(=O)Nc3ccccc3F)sc2n1`, the Potency is 1.79 µM (active).

As for `COc1ccccc1NC(=O)CSc1nnc(-c2ccccn2)o1`, the Potency was 5.04 µM (active).

As for `CCc1nonc1NC(=O)c1oc2ccc(C)cc2c1C`, the Potency was 4.49 µM (active).

With `Nc1c(C(=O)Nc2ccccc2Br)sc2nc(-c3cccs3)ccc12`, the “activity change, negative = inhibition” value is 9.39%.

Consider `CCc1cccc(-n2nnc(-c3nsc(NC(=O)c4cccs4)n3)c2C)c1`, for which the Potency was 7.11 µM (active).

`Cc1c(-c2nnc(SCC(=O)Nc3ccccc3F)o2)nnn1-c1ccc(F)cc1`: the Potency was 4 µM (active).

With `CC(C)C(=O)Nc1nc2c(s1)CC(C(C)(C)C)CC2` (stereo not given), the Potency is 0.895 µM (active).

As for `Cc1c(-c2nsc(NC(=O)c3cccs3)n2)nnn1-c1ccc(F)cc1`, the Potency is 0.895 µM (active).

In the case of `Cc1cc(SCC(=O)Nc2nsc(-c3ccc(C(C)(C)C)cc3)n2)nc2ccccc12`, the Potency is 2 µM (active).

Regarding `Cc1ccccc1OCCn1cnc2c(N)ncnc21`, the “activity change, negative = inhibition” value is -28.9%.

For the compound `Cc1ccc(SCC(=O)Nc2ccc3oc(-c4ccc(F)cc4)nc3c2)cc1`, the Potency was 11.3 µM (active).

With `Cc1cccc(OCc2nnc(SCC(=O)Nc3ccc(N4CCOCC4)cc3)o2)c1`, the “activity change, negative = inhibition” value is 10.4%.

Turning to `COc1ccc(-c2nc(SCc3ccccc3)n(S(C)(=O)=O)n2)cc1`, the Potency was 11.3 µM (active).

For the compound `CCC(Oc1ccccc1F)C(=O)N1CCC(c2nc3ccccc3s2)CC1` (stereo not given), the “activity change, negative = inhibition” value is 18.4%.

As to `Cc1cc(C)n2c(SCc3ccccc3Cl)nnc2n1`, the Potency is 14.2 µM (active).

With `Cc1cccc(-n2nnc(-c3nc(-c4cccs4)no3)c2N)c1C`, the Potency was 0.159 µM (active).

On to `COc1ccc(CNc2n[nH]c(-c3ccco3)n2)cc1OC`, for which the “activity change, negative = inhibition” value was -23.9%.

As for `CSc1nsc(SCC(=O)Nc2ccc(F)cc2F)n1`, the Potency is 12.6 µM (active).

In the case of `O=C(CSc1nnc(-c2ccncc2)o1)Nc1nncs1`, the “activity change, negative = inhibition” value is 0.64%.

On to `O=C(Nc1nnc(S(=O)(=O)N2CCCC2)s1)c1ccc(F)cc1`, for which the “activity change, negative = inhibition” value was -22.3%.

With `COc1ccc(NC(=O)c2ncn(-c3ccccc3)n2)cc1Cl`, the Potency is 14.2 µM (active).

As to `O=C(CSc1nnc(-c2ccc(Cl)cc2)o1)Nc1ccc(F)cc1`, the Potency was 3.18 µM (active).

As for `COc1ccc(-c2csc(NC(=O)COC(=O)c3ccc(Br)o3)n2)cc1`, the Potency is 2.25 µM (active).

For the compound `Cc1ccccc1Nc1nc(N)nc(CN(C)c2ccccc2)n1`, the Potency is 12.6 µM (active).

As for `COc1ccc(-n2nnc(-c3nc(-c4cccs4)no3)c2N)cc1OC`, the “activity change, negative = inhibition” value was -14.2%.

On to `N#Cc1cc2cc3c(cc2nc1SCC(=O)N1CCOCC1)OCO3`, for which the Potency is 0.798 µM (active).

Take `COc1ccc(CNc2nc(-c3ccco3)nn2C(=O)CC(C)C)cc1`: the Potency is 11.3 µM (active).

As for `Cc1cc(C)cc(NC(=O)CSc2nnc(CNC(=O)c3ccco3)o2)c1`, the “activity change, negative = inhibition” value is 4.57%.

For `Nc1c(-c2nc(-c3ccncc3)no2)nnn1CC(=O)Nc1ccccc1`, the “activity change, negative = inhibition” value was -3.22%.
